Assay results as given in publication PMC7862700, “An all-to-all approach to the identification of sequence-specific readers for epigenetic DNA modifications on cytosine”.

Assays:
Experiment in all cases: DAPPL (digital affinity profiling via proximity ligation, sequencing); 10 mM Tris-HCl pH 7.5, 50 mM NaCl, 1 mM DTT, 4% glycerol, room temperature, 30 min; GST-TFs on glutathione beads, 16-mer random dsDNA library, 0.1% formaldehyde crosslink after washing; high values mean tight binding
Details in all cases: protein: recombinant; tags: N-terminal GST; dsDNA, one strand shown
[1] = target: T1, ERF (Homo sapiens, UniProt P50548 1-548)
T1 sequence: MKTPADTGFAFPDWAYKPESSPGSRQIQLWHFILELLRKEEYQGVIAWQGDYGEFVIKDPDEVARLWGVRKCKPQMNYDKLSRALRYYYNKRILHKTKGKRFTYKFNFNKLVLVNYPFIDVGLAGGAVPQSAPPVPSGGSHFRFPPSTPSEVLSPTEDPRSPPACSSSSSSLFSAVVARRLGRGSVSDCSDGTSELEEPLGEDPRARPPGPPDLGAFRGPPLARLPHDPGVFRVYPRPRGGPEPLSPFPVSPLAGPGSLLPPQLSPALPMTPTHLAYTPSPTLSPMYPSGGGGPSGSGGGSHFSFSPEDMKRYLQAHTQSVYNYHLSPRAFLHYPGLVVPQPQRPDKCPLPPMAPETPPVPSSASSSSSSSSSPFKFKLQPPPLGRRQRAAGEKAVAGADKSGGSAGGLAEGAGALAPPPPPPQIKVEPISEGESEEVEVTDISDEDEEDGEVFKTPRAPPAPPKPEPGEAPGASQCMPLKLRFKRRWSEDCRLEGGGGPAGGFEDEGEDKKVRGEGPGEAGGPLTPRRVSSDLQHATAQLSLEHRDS
Summary of the method: (§1)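 A tag-only sample was pooled with DNA-barcoded human transcription factors that had been expressed in yeast as GST fusions and captured on glutathione beads. The pools were incubated for 30 min at room temperature with 200 nmole of a random double-stranded 16-mer DNA library in Tris/NaCl/DTT/glycerol buffer, then washed, crosslinked with 0.1% formaldehyde, proximity-ligated (BsaI/T4 ligase, 1 h, 37 °C), PCR-amplified and sequenced on an Illumina NextSeq500. Binding signal is each hexamer's read frequency for a factor divided by its frequency for the tag-only sample.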

[2] = target: T2, ETV3L (Homo sapiens, UniProt Q6ZN32 1-361)
T2 sequence: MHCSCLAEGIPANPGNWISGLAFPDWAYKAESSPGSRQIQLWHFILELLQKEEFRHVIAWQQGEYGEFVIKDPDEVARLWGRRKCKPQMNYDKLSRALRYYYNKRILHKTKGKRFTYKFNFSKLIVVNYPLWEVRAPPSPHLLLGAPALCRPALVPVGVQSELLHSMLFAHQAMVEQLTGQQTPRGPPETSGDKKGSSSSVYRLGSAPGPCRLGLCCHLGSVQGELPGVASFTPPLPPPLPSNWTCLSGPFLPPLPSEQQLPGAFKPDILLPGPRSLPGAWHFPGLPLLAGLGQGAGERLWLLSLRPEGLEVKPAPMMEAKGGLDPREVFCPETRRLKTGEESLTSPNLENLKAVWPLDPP
Summary of the method: as §1

[3] = target: T3, ETS2 (Homo sapiens, UniProt P15036 1-469)
T3 sequence: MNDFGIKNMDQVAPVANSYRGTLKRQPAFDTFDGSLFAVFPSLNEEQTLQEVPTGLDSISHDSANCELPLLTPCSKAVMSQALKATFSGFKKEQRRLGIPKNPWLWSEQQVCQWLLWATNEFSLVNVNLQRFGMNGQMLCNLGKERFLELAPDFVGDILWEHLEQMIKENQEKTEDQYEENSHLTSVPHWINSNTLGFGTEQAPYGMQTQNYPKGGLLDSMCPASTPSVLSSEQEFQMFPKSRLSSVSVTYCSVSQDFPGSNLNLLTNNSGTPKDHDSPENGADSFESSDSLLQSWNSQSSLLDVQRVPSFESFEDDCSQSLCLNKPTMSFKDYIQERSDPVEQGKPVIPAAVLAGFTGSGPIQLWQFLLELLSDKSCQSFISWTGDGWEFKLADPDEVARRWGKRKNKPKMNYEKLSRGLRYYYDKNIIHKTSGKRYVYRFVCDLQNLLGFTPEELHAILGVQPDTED
Summary of the method: as §1

[4] = target: T4, SPDEF (Homo sapiens, UniProt O95238 1-335)
T4 sequence: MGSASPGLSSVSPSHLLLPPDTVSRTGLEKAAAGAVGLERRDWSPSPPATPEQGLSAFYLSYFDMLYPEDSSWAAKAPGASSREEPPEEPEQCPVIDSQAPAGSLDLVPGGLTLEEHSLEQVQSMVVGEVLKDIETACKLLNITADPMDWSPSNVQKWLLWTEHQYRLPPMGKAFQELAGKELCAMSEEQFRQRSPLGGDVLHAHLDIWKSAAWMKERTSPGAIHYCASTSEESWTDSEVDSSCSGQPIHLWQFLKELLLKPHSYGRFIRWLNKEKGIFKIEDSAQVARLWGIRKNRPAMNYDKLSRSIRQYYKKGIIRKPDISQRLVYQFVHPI
Summary of the method: as §1

[5] = target: T5, ETV7 (Homo sapiens, UniProt Q9Y603 1-341)
T5 sequence: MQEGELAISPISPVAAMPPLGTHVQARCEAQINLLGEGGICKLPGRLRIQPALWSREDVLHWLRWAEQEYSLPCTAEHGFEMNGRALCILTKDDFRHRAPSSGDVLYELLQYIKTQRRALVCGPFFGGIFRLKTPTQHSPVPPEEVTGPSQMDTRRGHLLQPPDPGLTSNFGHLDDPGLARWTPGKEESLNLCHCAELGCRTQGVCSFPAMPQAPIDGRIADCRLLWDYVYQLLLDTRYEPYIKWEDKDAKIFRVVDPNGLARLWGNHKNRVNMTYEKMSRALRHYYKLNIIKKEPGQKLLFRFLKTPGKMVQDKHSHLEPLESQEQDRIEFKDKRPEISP
Summary of the method: as §1

[6] = target: T6, ELF5 (Homo sapiens, UniProt Q9UKW6-2 1-255)
T6 sequence: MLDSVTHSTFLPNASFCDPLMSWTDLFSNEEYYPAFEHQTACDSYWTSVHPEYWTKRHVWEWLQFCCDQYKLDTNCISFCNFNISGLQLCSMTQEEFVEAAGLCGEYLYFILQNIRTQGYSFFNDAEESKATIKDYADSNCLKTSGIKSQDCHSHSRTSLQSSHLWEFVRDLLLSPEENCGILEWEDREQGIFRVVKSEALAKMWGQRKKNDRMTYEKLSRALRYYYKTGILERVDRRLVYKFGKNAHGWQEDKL
Summary of the method: as §1

[7] = target: T7, ETV3 (Homo sapiens, UniProt P41162-2 1-143)
T7 sequence: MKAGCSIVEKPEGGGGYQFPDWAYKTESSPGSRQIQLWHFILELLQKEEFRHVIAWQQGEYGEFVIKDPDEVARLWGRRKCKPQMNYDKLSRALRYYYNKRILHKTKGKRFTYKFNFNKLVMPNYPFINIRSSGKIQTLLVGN
Summary of the method: as §1

[8] = target: ETV6 (Homo sapiens, UniProt P41212 1-452)
Summary of the method: as §1

Sequence of ETV6 (P41212 whole entry): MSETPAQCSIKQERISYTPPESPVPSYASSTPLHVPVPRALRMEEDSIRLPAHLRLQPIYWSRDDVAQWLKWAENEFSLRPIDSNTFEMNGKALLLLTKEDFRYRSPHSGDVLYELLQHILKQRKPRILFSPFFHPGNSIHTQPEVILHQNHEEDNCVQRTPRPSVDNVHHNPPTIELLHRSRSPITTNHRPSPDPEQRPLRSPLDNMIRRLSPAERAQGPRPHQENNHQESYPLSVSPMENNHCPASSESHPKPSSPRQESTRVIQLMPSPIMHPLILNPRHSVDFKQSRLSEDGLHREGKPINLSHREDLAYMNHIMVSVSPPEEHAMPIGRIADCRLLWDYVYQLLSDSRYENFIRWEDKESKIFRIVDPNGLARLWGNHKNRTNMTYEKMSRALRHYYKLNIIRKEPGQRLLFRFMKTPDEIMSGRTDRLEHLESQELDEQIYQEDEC

Sequence	binding signal [1]	binding signal [2]	binding signal [3]	binding signal [4]	binding signal [5]	binding signal [6]	binding signal [7]	binding signal [8]
TGCGCA	1.11 fold enrichment (6-mer frequency, TF over GST control)	1.11 fold enrichment (6-mer frequency, TF over GST control)	1.18 fold enrichment (6-mer frequency, TF over GST control)	1.02 fold enrichment (6-mer frequency, TF over GST control)	1.03 fold enrichment (6-mer frequency, TF over GST control)	1.06 fold enrichment (6-mer frequency, TF over GST control)	1.14 fold enrichment (6-mer frequency, TF over GST control)	1.07 fold enrichment (6-mer frequency, TF over GST control)
TTCGAG	1.23 fold enrichment (6-mer frequency, TF over GST control)	1.36 fold enrichment (6-mer frequency, TF over GST control)	1.26 fold enrichment (6-mer frequency, TF over GST control)	1.19 fold enrichment (6-mer frequency, TF over GST control)	1.18 fold enrichment (6-mer frequency, TF over GST control)	1.14 fold enrichment (6-mer frequency, TF over GST control)	1.09 fold enrichment (6-mer frequency, TF over GST control)	1.28 fold enrichment (6-mer frequency, TF over GST control)
TCTATG	1.07 fold enrichment (6-mer frequency, TF over GST control)	1.08 fold enrichment (6-mer frequency, TF over GST control)	1.08 fold enrichment (6-mer frequency, TF over GST control)	1.05 fold enrichment (6-mer frequency, TF over GST control)	1.25 fold enrichment (6-mer frequency, TF over GST control)	1.07 fold enrichment (6-mer frequency, TF over GST control)	1.18 fold enrichment (6-mer frequency, TF over GST control)	–
TCATCG	1.06 fold enrichment (6-mer frequency, TF over GST control)	1.08 fold enrichment (6-mer frequency, TF over GST control)	–	–	–	–	–	–
TCGCAC	1.06 fold enrichment (6-mer frequency, TF over GST control)	1.06 fold enrichment (6-mer frequency, TF over GST control)	1.04 fold enrichment (6-mer frequency, TF over GST control)	1.05 fold enrichment (6-mer frequency, TF over GST control)	1.03 fold enrichment (6-mer frequency, TF over GST control)	1.06 fold enrichment (6-mer frequency, TF over GST control)	1.07 fold enrichment (6-mer frequency, TF over GST control)	–
CCAACA	1.05 fold enrichment (6-mer frequency, TF over GST control)	1.01 fold enrichment (6-mer frequency, TF over GST control)	1.03 fold enrichment (6-mer frequency, TF over GST control)	1.06 fold enrichment (6-mer frequency, TF over GST control)	1.05 fold enrichment (6-mer frequency, TF over GST control)	1.01 fold enrichment (6-mer frequency, TF over GST control)	1.1 fold enrichment (6-mer frequency, TF over GST control)	–
TTGGGT	1.27 fold enrichment (6-mer frequency, TF over GST control)	1.1 fold enrichment (6-mer frequency, TF over GST control)	1.03 fold enrichment (6-mer frequency, TF over GST control)	1.04 fold enrichment (6-mer frequency, TF over GST control)	1.08 fold enrichment (6-mer frequency, TF over GST control)	1.08 fold enrichment (6-mer frequency, TF over GST control)	–	–
TGCTCA	1.5 fold enrichment (6-mer frequency, TF over GST control)	1.31 fold enrichment (6-mer frequency, TF over GST control)	1.36 fold enrichment (6-mer frequency, TF over GST control)	1.28 fold enrichment (6-mer frequency, TF over GST control)	1.54 fold enrichment (6-mer frequency, TF over GST control)	1.38 fold enrichment (6-mer frequency, TF over GST control)	1.24 fold enrichment (6-mer frequency, TF over GST control)	1.28 fold enrichment (6-mer frequency, TF over GST control)
GCATCC	1.43 fold enrichment (6-mer frequency, TF over GST control)	1.56 fold enrichment (6-mer frequency, TF over GST control)	1.61 fold enrichment (6-mer frequency, TF over GST control)	2.71 fold enrichment (6-mer frequency, TF over GST control)	1.43 fold enrichment (6-mer frequency, TF over GST control)	1.64 fold enrichment (6-mer frequency, TF over GST control)	1.62 fold enrichment (6-mer frequency, TF over GST control)	1.57 fold enrichment (6-mer frequency, TF over GST control)
AAGAAG	1.01 fold enrichment (6-mer frequency, TF over GST control)	1.04 fold enrichment (6-mer frequency, TF over GST control)	1.04 fold enrichment (6-mer frequency, TF over GST control)	1.01 fold enrichment (6-mer frequency, TF over GST control)	1.16 fold enrichment (6-mer frequency, TF over GST control)	1.12 fold enrichment (6-mer frequency, TF over GST control)	1.05 fold enrichment (6-mer frequency, TF over GST control)	1.16 fold enrichment (6-mer frequency, TF over GST control)
TCTGAC	1.21 fold enrichment (6-mer frequency, TF over GST control)	1.04 fold enrichment (6-mer frequency, TF over GST control)	1.2 fold enrichment (6-mer frequency, TF over GST control)	1.14 fold enrichment (6-mer frequency, TF over GST control)	1.22 fold enrichment (6-mer frequency, TF over GST control)	1.2 fold enrichment (6-mer frequency, TF over GST control)	1.18 fold enrichment (6-mer frequency, TF over GST control)	1.27 fold enrichment (6-mer frequency, TF over GST control)
TCCCCG	1.21 fold enrichment (6-mer frequency, TF over GST control)	1.17 fold enrichment (6-mer frequency, TF over GST control)	1.11 fold enrichment (6-mer frequency, TF over GST control)	1.14 fold enrichment (6-mer frequency, TF over GST control)	1.15 fold enrichment (6-mer frequency, TF over GST control)	1.24 fold enrichment (6-mer frequency, TF over GST control)	1.27 fold enrichment (6-mer frequency, TF over GST control)	1.13 fold enrichment (6-mer frequency, TF over GST control)
GAAGTT	1.47 fold enrichment (6-mer frequency, TF over GST control)	1.64 fold enrichment (6-mer frequency, TF over GST control)	1.71 fold enrichment (6-mer frequency, TF over GST control)	1.56 fold enrichment (6-mer frequency, TF over GST control)	1.65 fold enrichment (6-mer frequency, TF over GST control)	2 fold enrichment (6-mer frequency, TF over GST control)	1.7 fold enrichment (6-mer frequency, TF over GST control)	1.93 fold enrichment (6-mer frequency, TF over GST control)
TAGAAT	1.17 fold enrichment (6-mer frequency, TF over GST control)	1.09 fold enrichment (6-mer frequency, TF over GST control)	1.06 fold enrichment (6-mer frequency, TF over GST control)	1.07 fold enrichment (6-mer frequency, TF over GST control)	1.13 fold enrichment (6-mer frequency, TF over GST control)	1.08 fold enrichment (6-mer frequency, TF over GST control)	1.05 fold enrichment (6-mer frequency, TF over GST control)	1.15 fold enrichment (6-mer frequency, TF over GST control)
CGTCTA	1.29 fold enrichment (6-mer frequency, TF over GST control)	1.4 fold enrichment (6-mer frequency, TF over GST control)	1.29 fold enrichment (6-mer frequency, TF over GST control)	1.26 fold enrichment (6-mer frequency, TF over GST control)	1.28 fold enrichment (6-mer frequency, TF over GST control)	1.17 fold enrichment (6-mer frequency, TF over GST control)	1.26 fold enrichment (6-mer frequency, TF over GST control)	1.26 fold enrichment (6-mer frequency, TF over GST control)
TTGCGG	1.25 fold enrichment (6-mer frequency, TF over GST control)	1.3 fold enrichment (6-mer frequency, TF over GST control)	1.21 fold enrichment (6-mer frequency, TF over GST control)	1.24 fold enrichment (6-mer frequency, TF over GST control)	1.29 fold enrichment (6-mer frequency, TF over GST control)	1.24 fold enrichment (6-mer frequency, TF over GST control)	1.34 fold enrichment (6-mer frequency, TF over GST control)	1.41 fold enrichment (6-mer frequency, TF over GST control)
